According to PubChem BioAssay (EPA / NIEHS):
Several values for one entry are separate records, joined by “and”; a condition that tells them apart may be missing. Equal values may be shown once. Some structures have more than one record in an assay (separate samples or runs), and their calls can disagree. Activity calls are given as the source filed them. The calls were made as follows: active = hit-call score of the fitted dose curve at least 0.9, where 1 is the maximum; inactive = score below 0.9.

Read-out: Monocyte Chemoattractant Protein-1 (MCP1), CCL2 (gene 6347)
Assay: BSK_hDFCGF_MCP1: BioMAP Diversity Plus: hDFCGF Assay for Monocyte Chemoattractant Protein-1 (MCP1) Biomarker Activity (AID 2284285)
Settings: primary human foreskin fibroblasts
Method: BSK_hDFCGF is a cell-based, multiplexed-readout assay that uses foreskin fibroblast, a human skin primary cell, with measurements taken at 24 hours after chemical dosing in a 96-well plate.BSK_hDFCGF_MCP1 is an assay component measured in the BSK_hDFCGF assay. It measures MCP-1 antibody related to regulation of gene expression using ELISA technology.Data from the assay component BSK_hDFCGF_MCP1 was analyzed at the endpoint, BSK_hDFCGF_MCP1, in the positive analysis fitting direction relative to DMSO as the negative control and baseline of activity. Using a type of binding reporter, gain or loss-of-signal activity can be used to understand protein changes. To generalize the intended target to other relatable targets, this assay endpoint is annotated to the 'cytokine' intended target family, where the subfamily is 'chemotactic factor'.
The levels of cell surface (or secreted, indicated by the prefix "s") biomarker endpoints were measured by ELISA. Overt cytotoxicity to cells in confluent adherent cultures (all systems other than the BT system) was assessed by measuring total protein levels using sulforhodamine B (SRB) staining in parallel cultures at the time of biomarker measurements, indicated as SRB endpoints. For proliferation assays for adherent cell types, individual cell types are cultured at sub-confluence and relative cell numbers quantified by SRB staining at time points optimized for each system (48 h: 3C and CASM3C systems; 72 h: BT and HDF3CGF systems; 96 h: SAg system). SRB was performed by staining cells with 0.1% SRB after fixation with 10% TCA and reading wells at 560 nm.Viability and proliferation of PBMC (T cells) was quantified by Alamar Blue reduction for the SAg and BT systems. For PBMC viability (referred to as PBMC Cytotoxicity within the assay endpoint names), cells were plated (75,000/well in a 96-well plate) and then chemical samples added for 1 h before addition of activators, SEB and TSST-1 (20 ng/mL final concentration each). Cells were incubated for 90 h. Then, Alamar Blue (20 uL/well) (Invitrogen, Cat DAL1100) was added for 6 h, and the plates were read with a fluorescence microplate reader at 546/580 nm (excitation/emission). For PBMC proliferation, cells were plated and activated as above but incubated for only 16 h prior to addition of Alamar Blue. Plates were read after 6 h.

SMILES	AC50	outcome
O=[N+]([O-])c1cc(S(=O)(=O)Nc2ccccc2)ccc1Nc1ccccc1	30.8 µM (active) and 29.7 µM (active)	–
CCCCC(CC)COC(=O)C=Cc1ccc(OC)cc1 (stereo unspecified)	8.08 µM (active)	inactive
CC(C)C1OCCN1CCOC(=O)NCCCCCCNC(=O)OCCN1CCOC1C(C)C (stereo unspecified)	0.149 µM (active)	inactive
CC[N+](CC)(CC(=O)Nc1c(C)cccc1C)Cc1ccccc1 (tested in a mixture with another compound)	–	inactive
COc1cc(CNC(=O)CCCC/C=C/C(C)C)ccc1O	0.508 µM (active)	inactive
CN(C)Cc1cc(C(C)(C)C)c(O)c(C(C)(C)C)c1	–	inactive
OC(C(F)(F)F)(C(F)(F)F)C(O)(C(F)(F)F)C(F)(F)F	7.94 µM (active)	inactive
C1CN(CCOCCN2CCOCC2)CCO1	–	inactive
Cc1c(C(N)=O)cc([N+](=O)[O-])cc1[N+](=O)[O-]	–	inactive
COc1ccc(C(=O)c2ccccc2O)c(O)c1	–	inactive
CCC[Si](OC(C)=O)(OC(C)=O)OC(C)=O	–	inactive
COc1ccccc1Oc1c(NS(=O)(=O)c2ccc(C(C)(C)C)cc2)nc(-c2ncccn2)nc1OCCO	–	inactive
